# Reference: the supplement of paper PMC7380943
# Key:
# [1] = tested on: CLZ3 (HCA2 human fibroblast dual HR-NHEJ reporter); experiment: NHEJ repair efficiency (GFP+ cells) relative to control (log10 fold); higher = more non-homologous end joining; details: 5 µM; doxycycline 0.5 ug/mL
# [2] = tested on: CLZ3 (HCA2 human fibroblast dual HR-NHEJ reporter); experiment: HR repair efficiency (tdTomato+ cells) relative to control (log10 fold); higher = more homologous recombination; details: 5 µM; doxycycline 0.5 ug/mL
# 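Throughout, for HR repair efficiency (tdTomato+ cells) relative to control: compound given one day before doxycycline, which switches on I-SceI endonuclease expression to create double-strand breaks within the integrated reporter.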
# 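Throughout, for NHEJ repair efficiency (GFP+ cells) relative to control: compound given one day ahead of doxycycline, which switches on I-SceI endonuclease to cut the chromosomally integrated reporter and create DSBs.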
Compound,NHEJ repair efficiency (log10) [1],HR repair efficiency (log10) [2]
CCN1C[C@]2(COC)[C@H](O)C[C@H](OC)[C@]34C1[C@H]([C@H](OC)[C@H]23)[C@@]1(OC(C)=O)C[C@H](OC)[C@@]2(O)C[C@@H]4[C@@H]1[C@H]2OC(=O)c1ccccc1 [Indaconitine],0.0186,0.112
c1cc2c(cc1[C@H]1OC[C@H]3[C@@H]1CO[C@H]3c1ccc3c(c1)OCO3)OCO2 [Asarinin],-0.271,-0.223
CC(=O)[C@]1(O)CC[C@@]2(O)[C@]1(C)[C@H](OC(=O)/C=C(\C)C(C)C)C[C@@H]1[C@@]3(C)CC[C@H](O)CC3=CC[C@]12O [Caudatin],-0.0815,-0.0376
O=c1ccc2cc(O[C@@H]3O[C@H](CO)[C@@H](O)[C@H](O)[C@H]3O)c(O)cc2o1 [Aesculin],0.023,0.148
O=C/C=C/c1ccccc1 [Cinnamaldehyde],0.0683,-0.0835
O=C(/C=C/c1ccccc1)OC[C@H]1O[C@@H](O[C@@H]2OC=C[C@H]3[C@H](O)[C@@H]4O[C@]4(CO)[C@@H]23)[C@H](O)[C@@H](O)[C@@H]1O [Picroside I],-0.0564,-0.0261
CC(=O)OC[C@]12[C@H](OC(C)=O)[C@H](OC(C)=O)[C@@H]3[C@@H](OC(C)=O)[C@@]14O[C@@]3(C)COC(=O)c1cccnc1CCC(C)C(=O)O[C@@H]([C@H](OC(=O)c1ccccc1)[C@@H]2OC(C)=O)[C@]4(C)O (some centres not stated) [Wilforine],-0.122,0.027
CCN1C[C@]2(COC)CC[C@H](O)[C@]34C1[C@@](O)([C@@H](OC)[C@H]23)[C@@]1(O)C[C@H](OC)[C@H]2C[C@@H]4[C@@H]1[C@H]2OC [Delsoline],-0.0325,0.0487
COC[C@]12CN(C)C3[C@@H]4[C@H](OC)[C@H]1[C@@]3([C@@H](OC)C[C@H]2O)[C@@H]1C[C@@]2(O)[C@H](OC(=O)c3ccccc3)[C@@H]1[C@]4(O)[C@@H](O)[C@@H]2OC [Benzoylmesaconine],-0.0412,-0.144
CCN1C[C@]2(OC(=O)c3ccccc3NC(C)=O)CC[C@H](OC)[C@@]34[C@@H]2C[C@@H]([C@@H]13)[C@@]1(O)C[C@H](OC)[C@H]2C[C@@H]4[C@]1(O)[C@H]2OC [Lappaconitine],0.147,0.0273
COc1cc2c(cc1O)C[C@@H]1NCCc3cc(OC)c(O)c-2c31 [Norisoboldine],-0.132,-0.0981
CCN1C[C@]2(COC)CC[C@H](O)C34C1C([C@H](OC)[C@@H]32)[C@]1(O)[C@@H]2[C@H]4CC([C@@H](OC)[C@@H]1O)[C@@H]2O [Fuziline],0.0177,0.0271
CCC(C)C(=O)O[C@@H]1[C@@H](OC(C)=O)[C@]2(C)[C@H](C(C)=O)CC[C@@]23O[C@]32CC[C@H]3C[C@@H](O[C@H]4C[C@@H](OC)[C@H](O[C@@H]5O[C@H](C)[C@@H](O)[C@@H](OC)[C@H]5O)[C@@H](C)O4)CC[C@]3(C)[C@@H]12 (some centres not stated) [Tenacissoside H],-0.0163,0.0233
CCC1=C[C@H]2CN3CCc4c([nH]c5ccccc45)[C@](C(=O)OC)(C2)[C@H]13 [Catharanthine],0.00477,0.0298
C[C@@H]1CCC=C2C(=O)C[C@H]3OOC(C)(C)[C@H]3[C@]21C [Nardosinone],-0.0297,-0.0118
COc1c(C)c(O)cc2[o+]c(-c3ccccc3)ccc12.[O-][Cl+3]([O-])([O-])[O-] [Dracorhodin perochlorate],0.134,0.0436
CC(C)c1cc2c(c(O)c1O)[C@@]1(C(=O)O)CCCC(C)(C)[C@@H]1CC2 [Carnosic acid],0.106,0.167
COc1cc2occc2c2oc(=O)ccc12 [Isobergapten],-0.0955,-0.063
CCN1C[C@]2(COC)[C@H](O)C[C@H](OC)[C@]34C1[C@H]([C@H](OC)[C@H]23)[C@@]1(OC(C)=O)C[C@H](OC)[C@@]2(O)C[C@@H]4[C@@H]1[C@H]2OC(=O)c1ccc(OC)cc1 [Yunaconitine],-0.0536,-0.204
CCN1C[C@]2(COC)[C@H](O)C[C@H](OC)[C@@]34[C@@H]5C[C@@]6(O)[C@H](OC(=O)c7ccccc7)[C@@H]5[C@@](OC(C)=O)([C@@H]([C@H](OC)[C@H]23)[C@@H]14)[C@@H](O)[C@@H]6OC [Aconitine],-0.148,0.0783
CC1=C2C[C@H]3[C@@H](CC(=O)[C@H]4C[C@@H](O)CC[C@@]43C)[C@@H]2CC[C@]12O[C@@H]1C[C@H](C)CN[C@H]1[C@H]2C [Peimisine],-0.0359,-0.00991
